Source: PubChem BioAssay
This is a sample that favours compounds with a hit; in the whole collection about 1.6% have one here.
PABP1 MLLE inh: inhibitors of microRNA-mediated deadenylation, human PABP1 MLLE binding; hit rate 0.36% among 360,000; P11940; inhibition, % at 20 µM; GST-MLLE / FITC-PAM2 fluorescence polarization; AID 588489; in the data active = inhibition above about 35%, passing the limit was not always enough
PERK inh: inhibitors of human PERK kinase; Q9NZJ5; CHO PERK-DD fusion, SEAP luminescence translation reporter; inhibition, % at 5.6 µM; hit rate 0.17% among 220,000; AID 1416;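 active = inhibition above the mean inhibition of all tested compounds plus 3 SD, set separately per screening campaign, cut at about 2.9% in these data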;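 also: PERK kinase domain activated by AP20187 dimerizer at 100 nM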
eIF4E 4G PPI: blocks eIF4E binding to eIF4G | P63073+Q04637 | hit rate 0.37% among 220,000 | AID 782 | TR-FRET eIF4E-eIF4GI(517-606) binding, 2 h | inhibition, % at 21.7 µM;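 active = inhibition above about 30%, limit read from the data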
eIF4H FP inh: inhibitors of RNA binding by human eIF4H | Q15056 | eIF4H fluorescence polarization binding assay | inhibition, % at 35 µM | hit rate 0.94% among 290,000 | AID 2012;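 also: calls also rest on retests at 20 µM and on dose response follow-up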
PABP FP inh: PABP-poly(A) binding inhibition. P11940. PABP-poly(A) RNA binding, fluorescence polarization. inhibition, % at 35 µM. hit rate 1% among 290,000. AID 2014;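 also: calls also rest on retests at 20 µM and on dose response follow-up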
Each line names hits and unclear results; the compound was inactive in the other large screens; ! = not confirmed by another sample. Unless noted, no rule for the calls is given here.

O=C(C(NS(=O)(=O)c1cccs1)c1ccccc1)N1CCN(c2ccccc2)CC1 (stereo unspecified)	eIF4H FP inh 64, PABP FP inh 53
CCOC(=O)c1c(NC(=O)CN2CCN(c3cccc(Cl)c3)CC2)sc(C)c1C	none (no result: PERK inh, eIF4E 4G PPI, eIF4H FP inh, PABP FP inh)
Cc1ccc(S(=O)(=O)CC(=O)Nc2nc(-c3ccccc3)cs2)cc1	none
CCOC(=O)C(=O)C1=C(N2CCOCC2)/C(=C\c2cccc([N+](=O)[O-])c2)CC1	PABP FP inh active
O=C(COc1ncnc2sccc12)N1CCN(C(=O)c2ccco2)CC1	PABP FP inh active
CCOC(=O)N1CCc2[nH]c3ccc(C)cc3c2C1	PABP1 MLLE inh 56
Fc1ccc(SCCc2ccncc2)cc1	PABP1 MLLE inh 43!
CCOC(=O)c1nc(Nc2ccc(C)cc2)c2ccccc2n1	PABP1 MLLE inh 60
O=C(CSc1ccccn1)N/N=C/c1ccccc1[N+](=O)[O-]	eIF4H FP inh active, PABP FP inh 120
O=c1[nH][nH]c(-c2ccccc2)c1C=Nc1cccc(Cl)c1	PERK inh 2.9
Cc1ccccc1OCC(=O)NC1CCCCCCC1	none (no result: PERK inh, eIF4E 4G PPI)
CN1CCN(CCCNC(=O)c2ccc(/C=C3\Sc4ccccc4N(Cc4ccc(F)cc4)C3=O)cc2)CC1	eIF4E 4G PPI 35.0
O=C(CNc1ccccc1)N/N=C/c1cn(-c2ccccc2)nc1-c1ccccc1	eIF4H FP inh active, PABP FP inh 67
CC1CC=C2C(C#N)=C(N)C(C#N)(C#N)C(c3cccs3)C2C1 (stereo unspecified)	eIF4H FP inh 123, PABP FP inh 124
Cc1nn(-c2ccccc2)c(C)c1-c1cc(C(=O)N/N=C/c2ccc(O)cc2)[nH]n1	none
O=c1[nH]c(/C=C\c2cccc(O)c2)nc(O)c1[N+](=O)[O-]	none (no result: PERK inh, eIF4E 4G PPI)
CCCCCC(=O)Nc1cc(S(=O)(=O)N2CCOCC2)ccc1N1CCN(C)CC1	none (no result: PERK inh, eIF4E 4G PPI)
Cn1c(=O)c2ncn(CC(=O)N=Nc3c(O)[nH]c4ccccc34)c2n(C)c1=O	none (no result: PABP1 MLLE inh)
CN(C)c1ccc(N/C=C/C(=O)c2ccc(F)cc2)cc1	eIF4H FP inh 46.6, PABP FP inh 58.3
CC(C)C(=O)Nc1ccc(NC(=S)NC(=O)c2ccc([N+](=O)[O-])cc2)cc1	PABP1 MLLE inh 41.8
CCCc1n(CC(O)COCc2ccccc2)c2ccccc2[n+]1C (stereo unspecified)	none
COc1ccc(C(=O)NC(=S)Nc2ccc(NC(=O)c3ccco3)cc2)cc1[N+](=O)[O-]	none
Nc1nc2ccc(S(=O)(=O)N3CCCCC3)cc2s1	PABP1 MLLE inh 42
O=C(Nc1ccc2nc(-c3ccco3)c(-c3ccco3)nc2c1)N1CCCCCC1	none (no result: PABP1 MLLE inh)
CCOc1ccc(C(=O)Nc2cccc(-c3nc4cccnc4o3)c2)cc1Cl	none
CCOC(=O)c1c(-c2ccc(C)o2)csc1NC(=O)CN1CCCCC1	none
O=C(O)CCCCCN1C(=O)/C(=C\c2cn(-c3ccccc3)nc2-c2cccs2)SC1=S	eIF4E 4G PPI 45
Cc1cccc(NC(=O)CN2C(=O)S/C(=C\c3cccn3-c3cccc(C(=O)O)c3)C2=O)c1	none
COc1ccc(NC(=O)Nc2ccc3c(c2)C(=O)N([C@@H](C)CO)C[C@@H](C)[C@@H](CN(C)S(=O)(=O)c2cccs2)O3)cc1	none (no result: PERK inh, eIF4E 4G PPI, eIF4H FP inh, PABP FP inh)
CC(=O)Nc1ccc2ccc3cccc4ccc1c2c34	eIF4H FP inh 60
COc1ccc(NC(=S)NCCSc2ccc(Cl)cc2)c(OC)c1	none
CN(Cc1ccc(Cl)cc1)C(=O)COC(=O)CSc1ccc([N+](=O)[O-])cc1	PABP1 MLLE inh 40 (no result: PERK inh, eIF4E 4G PPI, eIF4H FP inh, PABP FP inh)
CCn1c(=O)c(C(=O)NNC(=O)c2ccccc2Br)c(O)c2ccccc21	none (no result: PERK inh, eIF4E 4G PPI)
CCOC(=O)C1=C(c2ccccc2)Nc2ncnn2C1c1cccc(O)c1 (stereo unspecified)	none
COc1ccc(NC(=S)c2ccc3ccccc3n2)cc1	PABP1 MLLE inh 38 (no result: PERK inh, eIF4E 4G PPI)
COc1cc(NC(=O)c2cnc(N)s2)cc(C(=O)Nc2cccc(C(F)(F)F)c2)c1	eIF4E 4G PPI 31 (no result: PERK inh)
COc1ccc(S(=O)(=O)Nc2cc(C)on2)cc1OC	none
O=C1CC2(CCCCC2)Oc2ccccc21	none (no result: PERK inh, eIF4E 4G PPI, eIF4H FP inh, PABP FP inh)
